Experimental data as given in paper PMC5540273 (PLoS ONE, 2017).

Columns and labels:
Conditions in all cases: concentration: 1 μM, replicates: in singlicate; n = 1
TESK1 = system: TESK1
TGFBR1 = system: TGFBR1
TGFBR2 = system: TGFBR2
TIE1 = system: TIE1
TIE2 = system: T1, TIE2
T1 construct: gene TEK

TLK1 = system: TLK1
TLK2 = system: TLK2
TNIK = system: TNIK
TNK1 = system: TNK1
TNK2 = system: TNK2
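Further: KINOMEscan kinase panel screen.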

Row | SMILES | %Inh (TESK1) | %Inh (TGFBR1) | %Inh (TGFBR2) | %Inh (TIE1) | %Inh (TIE2) | %Inh (TLK1) | %Inh (TLK2) | %Inh (TNIK) | %Inh (TNK1) | %Inh (TNK2)
1 | CCOc1nccc(-c2c(-c3ccc(F)cc3)ncn2C2CCNCC2)n1 [SB-249175] | 12% | 19% | 11% | 23% | 19% | 0% | 15% | 49% | 21% | 0%
2 | N#Cc1cnc2cc(-c3cnc(CNCCN4CCOCC4)s3)ccc2c1Nc1ccc(Oc2ccccc2)cc1 [GW664114] | 6% | 6% | 0% | 11% | 6% | 21% | 11% | 92.9% | 99% | 94.6%
3 | O=C1NC(=O)C(c2ccccc2Cl)=C1Nc1cccc(Cl)c1 [SB-342409] | 20% | 4% | 71% | 7% | 0% | 68% | 50% | 0% | 12% | 18%
4 | CN(C)c1ncnc2nc[nH]c12 [SKF-31736] | 0% | 0% | 0% | 5% | 0% | 0% | 0% | 0% | 0% | 0%
5 | Cc1nn2c(=O)cc(N3CCO[C@H](C)C3)nc2n1Cc1cccc(Cl)c1Cl [GSK2373693] | 20% | 0% | 8% | 15% | 2% | 0% | 0% | 0% | 0% | 10%
6 | CS(=O)(=O)c1cccc(CNc2nc(Nc3ccc4c(c3)CCC(=O)N4)ncc2C(F)(F)F)c1 | 0% | 2% | 0% | 57% | 30% | 0% | 0% | 90.1% | 73% | 0%
7 | Cc1ccccc1CC(=O)N1CCc2cc(-c3cn(C)c4ncnc(N)c34)ccc21 [GSK2603346] | 45% | 0% | 3% | 87% | 48% | 0% | 0% | 0% | 0% | 27%
8 | c1ccc(Oc2ccc(Nc3ccnc4cc(-c5ccc(CN6CCCCC6)o5)ccc34)cc2)nc1 [GW567143] | 16% | 0% | 0% | 23% | 0% | 0% | 0% | 14% | 56% | 36%
9 | O=C(Nc1n[nH]c2cc(-c3cccs3)ccc12)C1CC1 [SB-731284] | 0% | 0% | 0% | 0% | 7% | 0% | 0% | 56% | 0% | 0%
10 | Cc1ccc(-c2ccc3occ(-c4ccc(S(C)=O)cc4)c3c2)nn1 (stereo not drawn) | 0% | 0% | 18% | 0% | 15% | 0% | 38% | 0% | 0% | 0%
11 | Fc1cc(Cl)ccc1Nc1ccnc2cc(-c3ccc(CN4CCOCC4)o3)ccc12 [GW560109] | 13% | 0% | 83% | 13% | 8% | 0% | 0% | 53% | 81% | 82%
12 | N#CC1(c2cccc(C(=O)Nc3cccc(Oc4ccc5nc(NC(=O)C6CC6)sc5n4)c3)c2)CC1 | 9% | 0% | 0% | 73% | 37% | 0% | 0% | 53% | 76% | 0%
13 | COc1ccc(NC(=O)c2ccoc2)cc1-c1ccc(C(=O)NCC2CC2)cc1 [GW810437] | 6% | 37% | 0% | 0% | 5% | 2% | 12% | 21% | 16% | 0%
14 | Cc1cccc(Nc2nc(N[C@H]3CCCC[C@H]3N)ncc2C(N)=O)c1.Cl [GSK986310] | 22% | 0% | 0% | 15% | 0% | 17% | 7% | 74% | 33% | 31%
15 | O=C(O)C(F)(F)F.O=c1[nH]ccc2nc(N[C@@H]3CCNC3)nc(Nc3ccc4c(c3)S(=O)(=O)CC4)c12 [GSK2181306] | 0% | 0% | 0% | 0% | 0% | 94.6% | 98.5% | 98% | 31% | 3%
16 | CC(C)c1nc(-c2cccc(NS(=O)(=O)c3c(F)cccc3F)c2)c(-c2ccnc(Nc3ccc(N4CCOCC4)nc3)n2)s1.Cl [GSK1723980] | 100% | 93.1% | 92.4% | 92.5% | 97.2% | 16% | 0% | 12% | 100% | 98.5%
17 | CN(c1ccc(NC(=O)Nc2cccc(Cl)c2)cc1)c1ccnc(N)n1.Cl [GW830707] | 4% | 71% | 0% | 86% | 19% | 0% | 5% | 0% | 28% | 3%
18 | Cl.Cl.NC(CNC(=O)c1cc(Br)c(-c2ccnc3[nH]ccc23)s1)c1ccccc1 (stereo not drawn) [GSK1322949] | 37% | 10% | 32% | 33% | 6% | 31% | 12% | 59% | 14% | 10%
19 | Cc1ccc(O)cc1Nc1ccnc2cc(-c3ccc(CN4CCCCC4)o3)ccc12 [GW557777] | 0% | 47% | 98% | 61% | 57% | 23% | 5% | 24% | 0% | 26%
20 | Cn1cc(-c2ccc3c(c2)CCN3C(=O)Cc2cc(F)cc(C(F)(F)F)c2)c2c(N)ncnc21 [GSK2635225] | 26% | 0% | 0% | 87% | 52% | 17% | 5% | 20% | 10% | 2%
21 | CN(c1ccc2c(c1)nc(NCc1ccccc1)n2C)c1ccnc(Nc2ccc(CS(C)(=O)=O)cc2)n1.Cl [GW811603] | 0% | 30% | 5% | 88% | 82% | 0% | 0% | 24% | 25% | 0%
22 | Nc1cccc(-c2ccc3c(N)n[nH]c3c2)c1 [GSK2193613] | 29% | 0% | 0% | 6% | 0% | 3% | 0% | 93.2% | 0% | 13%
23 | Cl.N#CCc1ccc(Nc2nccc(Nc3ccc(Oc4ccccc4)cc3)n2)cc1 [GW639905] | 56% | 0% | 8% | 2% | 9% | 0% | 0% | 0% | 59% | 26%
24 | COc1cccc(NC(=O)NCCNc2ccnc(Nc3ccc(F)cc3)n2)c1 [GSK1379879] | 40% | 26% | 0% | 1% | 0% | 0% | 0% | 0% | 0% | 9%
25 | COC(=O)Nc1nc2ccc(Oc3ccc(NC(=O)Nc4cc(C(F)(F)F)ccc4F)cc3)cc2[nH]1.Cl [GW654607] | 0% | 0% | 7% | 97.7% | 99.7% | 7% | 4% | 5% | 48% | 12%
26 | COc1cc(Nc2nccc(N3CCC(NS(=O)(=O)c4ccc(NC(C)=O)cc4)CC3)n2)cc(OC)c1OC [GSK1379825] | 71% | 61% | 0% | 63% | 63% | 0% | 0% | 22% | 6% | 76%
27 | COc1cccc(-c2nc(-c3ccccc3)[nH]c2-c2ccncc2)c1 [SB-610250] | 22% | 17% | 5% | 0% | 0% | 0% | 0% | 0% | 0% | 8%
28 | COc1cccc2c(-c3ccncc3)c(-c3ccc(F)cc3)nn12 [GW468513] | 0% | 65% | 47% | 33% | 0% | 0% | 0% | 69% | 0% | 14%
29 | CC(C)c1nc(-c2ccc(F)c(NS(=O)(=O)c3c(F)cccc3F)c2)c(-c2ccnc(Nc3ccc(N4CCOCC4)nc3)n2)s1 [GSK1804250] | 96.2% | 90.8% | 92.9% | 87% | 98.9% | 19% | 11% | 27% | 100% | 99.5%
30 | Cc1ccc(C)c(NC(=O)Nc2ccc(C)c(-c3ccc(C(=O)Nc4ccncc4)cc3)c2)c1 [GSK1398473] | 20% | 11% | 0% | 0% | 0% | 0% | 0% | 0% | 7% | 36%
